# Laboratory results published in the supplement of paper PMC10037445.
# Whole data set: some 2,900 compounds, median “NF-kB SEAP reporter activity, fold change vs agonist alone” near 0.99, cut for the highest 2% near 2.6. The list comes from a sample in which the highest values are over-represented; it also holds similar structures and randomly drawn compounds.
# What was measured:
# RAW-Dual [1] = experiment: NF-kB SEAP reporter activity, fold change vs agonist alone; cytotoxicity flag (confluency mask): not cytotoxic; higher = enhanced NF-kB activity
# Method in brief: (§1)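 Supernatant from RAW-Dual macrophages was read after 20 hours for IRF by QuantiLuc luminescence and for NF-κB by QuantiBlue absorbance at 620 nm. The cells (50,000 cells/well in DMEM, 384-well plates, 37 °C, 5% CO2) had received 50 nL of library stock by pin tool and, 1 h later, a PRR agonist. Reporter activity is expressed relative to agonist-alone wells as fold change, and wells were flagged cytotoxic if IncuCyte confluency was under 70% of agonist controls in both mask sets.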
# RAW-Dual [2] = experiment: NF-kB SEAP reporter activity, fold change vs agonist alone; higher = enhanced NF-kB activity; conditions: library stock concentration (final ~1000-fold dilution): 10 mM
# Method in brief: as §1
# RAW-Dual [3] = experiment: NF-kB SEAP reporter activity, fold change vs agonist alone; cytotoxicity flag (confluency mask): cytotoxic (confluency <70% of control); higher = enhanced NF-kB activity
# Method in brief: as §1
# [4] = agonist: ODN 1826 (TLR9) 0.5 ug/mL
# [5] = agonist: Pam2CSK4 (TLR2/6) 0.1 ug/mL
# [6] = agonist: Pam3CSK4 (TLR2/1) 0.1 ug/mL
# [7] = cytotoxicity flag (confluency mask): not cytotoxic, agonist: Imiquimod (TLR7) […]
# [8] = cytotoxicity flag (confluency mask): not cytotoxic, agonist: MPLA (TLR4) […]
smiles,measurement,setting,value
CNC(C)C(=O)NC(C(=O)N1CCCC1C(=O)Nc1snnc1-c1ccccc1)C1CCCCC1 (stereo not drawn) (library stock concentration (final ~1000-fold dilution): 10 mM),NF-kB SEAP reporter activity,RAW-Dual [1]; agonist: LPS (TLR4) 0.1 ug/mL,0.612
same,NF-kB SEAP reporter activity,RAW-Dual [1]; [4],0.875
same,NF-kB SEAP reporter activity,RAW-Dual [1]; [5],0.972
same,NF-kB SEAP reporter activity,RAW-Dual [1]; [6],0.8
CNC(C)C(=O)NC(C(=O)N1CCCC1C(=O)Nc1snnc1-c1ccccc1)C1CCCCC1 (stereo not drawn),NF-kB SEAP reporter activity,RAW-Dual [2]; [7],0.887
same,NF-kB SEAP reporter activity,RAW-Dual [2]; [8],0.824
O=C(Oc1coc(CSc2ncccn2)cc1=O)c1ccc([N+](=O)[O-])cc1 (library stock concentration (final ~1000-fold dilution): 10 mM),NF-kB SEAP reporter activity,RAW-Dual [1]; agonist: LPS (TLR4) 0.1 ug/mL,1.26
same,NF-kB SEAP reporter activity,RAW-Dual [1]; [4],0.944
same,NF-kB SEAP reporter activity,RAW-Dual [1]; [5],1.19
same,NF-kB SEAP reporter activity,RAW-Dual [1]; [6],0.981
O=C(Nc1ccccc1C(=O)O)c1cc(S(=O)(=O)c2ccccc2)ccc1Cl,NF-kB SEAP reporter activity,RAW-Dual [2]; [7],0.883
same,NF-kB SEAP reporter activity,RAW-Dual [2]; [8],1.01
O=C(Nc1ccccc1C(=O)O)c1cc(S(=O)(=O)c2ccccc2)ccc1Cl (library stock concentration (final ~1000-fold dilution): 10 mM),NF-kB SEAP reporter activity,RAW-Dual [1]; agonist: LPS (TLR4) 0.1 ug/mL,1.19
same,NF-kB SEAP reporter activity,RAW-Dual [1]; [4],0.999
same,NF-kB SEAP reporter activity,RAW-Dual [1]; [5],1.09
same,NF-kB SEAP reporter activity,RAW-Dual [1]; [6],1.13
O=C(Oc1cc(S(=O)(=O)c2ccccc2)ccc1[N+](=O)[O-])c1ccc(Cl)cc1,NF-kB SEAP reporter activity,RAW-Dual [2]; [7],1.32
same,NF-kB SEAP reporter activity,RAW-Dual [2]; [8],2.59
O=C(Oc1coc(CSc2ncccn2)cc1=O)c1ccc([N+](=O)[O-])cc1,NF-kB SEAP reporter activity,RAW-Dual [2]; [7],0.717
same,NF-kB SEAP reporter activity,RAW-Dual [2]; [8],1.01
O=C(Oc1cc(S(=O)(=O)c2ccccc2)ccc1[N+](=O)[O-])c1ccc(Cl)cc1 (library stock concentration (final ~1000-fold dilution): 10 mM),NF-kB SEAP reporter activity,RAW-Dual [1]; agonist: LPS (TLR4) 0.1 ug/mL,5.2
same,NF-kB SEAP reporter activity,RAW-Dual [1]; [4],2.09
same,NF-kB SEAP reporter activity,RAW-Dual [1]; [5],1.03
same,NF-kB SEAP reporter activity,RAW-Dual [1]; [6],1.81
COCCOc1cc(F)c2c(Nc3ccc(NC(=O)Cn4cc(C(C)C)nn4)cc3)ncnc2c1,NF-kB SEAP reporter activity,RAW-Dual [2]; [7],1.14
same,NF-kB SEAP reporter activity,RAW-Dual [2]; [8],1.01
COCCOc1cc(F)c2c(Nc3ccc(NC(=O)Cn4cc(C(C)C)nn4)cc3)ncnc2c1 (library stock concentration (final ~1000-fold dilution): 10 mM),NF-kB SEAP reporter activity,RAW-Dual [1]; agonist: LPS (TLR4) 0.1 ug/mL,1.36
same,NF-kB SEAP reporter activity,RAW-Dual [1]; [4],0.989
same,NF-kB SEAP reporter activity,RAW-Dual [1]; [5],1.16
same,NF-kB SEAP reporter activity,RAW-Dual [1]; [6],1.24
CC(C)c1cnn2c(NCc3ccccc3)cc(NCCCCCCN)nc12.Cl (library stock concentration (final ~1000-fold dilution): 10 mM),NF-kB SEAP reporter activity,RAW-Dual [3]; agonist: LPS (TLR4) 0.1 ug/mL,0.271
same,NF-kB SEAP reporter activity,RAW-Dual [3]; [4],0.234
same,NF-kB SEAP reporter activity,RAW-Dual [3]; [5],1.08
same,NF-kB SEAP reporter activity,RAW-Dual [3]; [6],1.5
CC(C)c1cnn2c(NCc3ccccc3)cc(NCCCCCCN)nc12.Cl,NF-kB SEAP reporter activity,"RAW-Dual [2]; cytotoxicity flag (confluency mask): cytotoxic (confluency <70% of control), agonist: Imiquimod (TLR7) […]",2.18
same,NF-kB SEAP reporter activity,"RAW-Dual [2]; cytotoxicity flag (confluency mask): cytotoxic (confluency <70% of control), agonist: MPLA (TLR4) […]",0.882
COc1ccccc1N1CCN(CCCNc2cc(=O)n(C)c(=O)n2C)CC1.Cl,NF-kB SEAP reporter activity,RAW-Dual [2]; [7],1.18
same,NF-kB SEAP reporter activity,RAW-Dual [2]; [8],0.935
COc1ccccc1S(=O)(=O)Nc1ccc2c(c1)CN(C)C(=O)N2,NF-kB SEAP reporter activity,RAW-Dual [2]; [7],2.14
same,NF-kB SEAP reporter activity,RAW-Dual [2]; [8],2.51
COc1ccccc1N1CCN(CCCNc2cc(=O)n(C)c(=O)n2C)CC1.Cl (library stock concentration (final ~1000-fold dilution): 10 mM),NF-kB SEAP reporter activity,RAW-Dual [1]; agonist: LPS (TLR4) 0.1 ug/mL,1.02
same,NF-kB SEAP reporter activity,RAW-Dual [1]; [4],0.978
same,NF-kB SEAP reporter activity,RAW-Dual [1]; [5],1.06
same,NF-kB SEAP reporter activity,RAW-Dual [1]; [6],1.17
COc1ccccc1S(=O)(=O)Nc1ccc2c(c1)CN(C)C(=O)N2 (library stock concentration (final ~1000-fold dilution): 10 mM),NF-kB SEAP reporter activity,RAW-Dual [1]; agonist: LPS (TLR4) 0.1 ug/mL,3.81
same,NF-kB SEAP reporter activity,RAW-Dual [1]; [4],2.25
same,NF-kB SEAP reporter activity,RAW-Dual [1]; [5],0.457
same,NF-kB SEAP reporter activity,RAW-Dual [1]; [6],1.4
